Measured values from PubChem BioAssay (NCATS).
Where “and” joins values, the source holds several entries; their conditions need not be identical. Equal entries are not always repeated. Inconclusive results are not listed. Entries that show only a call come without a potency. Unmarked numbers belong to inactive results. Calls of active or inactive are those of the source. Calls follow the shape of the dose curve; as a rule, active = well fitted cell-killing curve with a large enough effect; inconclusive = small, poorly fitted or top-dose-only effect, or effect the other way; inactive = no such curve, though single readings can be large or run the other way.

How the values were obtained:
[1] = Viability qHTS for spleen associated tyrosine kinase inhibitor (SYKi) naive MV4-11 cells (AID 1963823); also: nearly all actives have a fitted effect of over 40% in size
Method in brief: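 Cells: MV4-11, SYK inhibitor naive, 500 per well. Treatment: library compounds, 72 hr, 37 C, 5% CO2. Read-out: CellTiter-Glo luminescence after 10 min RT.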

[2] = Viability qHTS for spleen associated tyrosine kinase inhibitor (SYKi) drug resistant MV4-11 cells (AID 1963824); also: nearly all actives have a fitted effect of over 35% in size
Method in brief: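 CellTiter-Glo luminescence, read 10 min after reagent addition, reports viability after a 72 hr compound exposure. Cells are an MV4-11 line made resistant to SYK inhibition, seeded at 500 per well onto compound-containing plates.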
Potency is read from the fitted curve at half-maximal effect.

Row | SMILES | viability (% of control) [1] | viability, % of control [2] | Potency [1] | Potency [2]
1 | NC[C@@H]1O[C@@H](O[C@@H]2[C@@H](O[C@@H]3O[C@H](CO)[C@@H](O)[C@H]3O)[C@H](O)[C@@H](N)C[C@H]2N)[C@@H](N)[C@H](O)[C@H]1O | 88.1% [at 9.25 µM] | 93.2% [at 9.25 µM] |  | 
2 | Cc1ccc(NS(=O)(=O)c2cc3c(cc2N[C@@H](C)CO)NC(=O)CC3)cc1Cl |  |  | 16.4 µM (active) | 11.6 µM (active)
3 | C/C=C/C=C/[C@@H]1O[C@](O)([C@H](CC)C(=O)NC/C=C/C=C(\C)[C@@H](OC)[C@@H](C)[C@@H]2O[C@H](/C=C/C=C/C=C(\C)C(=O)c3c(O)ccn(C)c3=O)[C@H](O)[C@@H]2O)[C@H](O)[C@H](O)C1(C)C | 84.2% [at 9.25 µM] | 85.3% [at 9.25 µM] |  | 
4 | COC(=O)/C=C/c1ccc(O[C@@H]2O[C@H](CO)[C@@H](O)[C@H](O)[C@H]2O)cc1 |  |  | inactive | inactive
5 | CCNC(=O)[C@@H]1CCCN1C(=O)[C@H](CCCN=C(N)N)NC(=O)[C@H](CC(C)C)NC(=O)[C@@H](CC(C)C)NC(=O)[C@H](Cc1ccc(O)cc1)NC(=O)[C@H](CO)NC(=O)[C@H](Cc1c[nH]c2ccccc12)NC(=O)[C@H](Cc1cnc[nH]1)NC(=O)[C@@H]1CCC(=O)N1 |  |  | inactive | 7.09 µM (active)
6 | CC1OC(O[C@@H]2[C@@H](O)[C@H](OC(=O)[C@]34CCC(C)(C)C[C@H]3C3=CCC5[C@@]6(C)CC[C@H](O[C@@H]7O[C@H](C(=O)O)[C@@H](O)[C@H](O[C@@H]8OC[C@@H](O)[C@H](O)[C@H]8O)[C@H]7O[C@@H]7O[C@H](CO)[C@H](O)[C@H](O)[C@H]7O)[C@@](C)(C=O)C6CC[C@@]5(C)[C@]3(C)C[C@H]4O)O[C@H](C)[C@@H]2OC2OC(C)C(OC3OCC(O)C(O)C3O)C(O)C2O)C(O)C(O)C1O (stereo partly specified) | 94.8% [at 9.25 µM] | 106% [at 9.25 µM] |  | 
7 | CC(C)(C)c1cc(Br)cc([C@H](CC(=O)O)NC(=O)CNC(=O)c2cc(O)cc(NC3=NCC(O)CN3)c2)c1 (stereo partly specified) |  |  | inactive | inactive
8 | C/C=C1\[C@H](O[C@@H]2O[C@H](CO)[C@@H](O)[C@H](O)[C@H]2O)OC=C(C(=O)OC)[C@H]1CC(=O)O |  |  | inactive | inactive
9 | CC/C=C\C[C@H]1C(=O)C=C[C@@H]1CCCCCCCC(=O)O |  |  | 16.4 µM (active) | 23.1 µM (active)
10 | CC1=CC[C@]2(C(=O)O[C@@H]3O[C@H](CO[C@@H]4O[C@H](CO)[C@@H](O[C@@H]5O[C@@H](C)[C@H](O)[C@@H](O)[C@H]5O)[C@H](O)[C@H]4O)[C@@H](O)[C@H](O)[C@H]3O)CC[C@]3(C)C(CCC4[C@@]5(C)C[C@@H](O)[C@H](O)[C@@](C)(CO)C5CC[C@]43C)C2C1C (stereo partly specified) | 78.2% [at 9.25 µM] | 86.5% [at 9.25 µM] |  | 
11 | Cc1cc2c(N3CCCC3)nc(N3CCCC3)nc2n1C |  |  | 8.2 µM (active) | 7.31 µM (active)
12 | CNC(C)C(=O)NC(C(=O)N1CCCC1C(=O)Nc1cccc2ncccc12)C(C)C (stereo unspecified) |  |  | inactive | 11.6 µM (active)
13 | CC(O)(C(=O)C1CC1(CO)COC1OC(CO)C(O)C(O)C1O)C1C(O)CC2C3CC=C4CC(O)CC(O)C4(C)C3C(O)CC21C (stereo unspecified) |  |  | 0.217 µM (active) | 0.217 µM (active)
14 | CC(=O)c1c(O)cc(O[C@@H]2O[C@H](CO)[C@@H](O)[C@H](O)[C@H]2O)cc1O |  |  | inactive | inactive
15 | C=C1C(=O)O[C@H](CCC)[C@H]1C(=O)O |  |  | inactive | inactive
16 | CC1=C(C)C(=O)C(CCCCC#CCCCC#CCO)=C(C)C1=O |  |  | 11.9 µM (active) | 13.3 µM (active)
17 | CC1CCC2(NC1)OC1C(O)C3C4CCC5CC(O[C@@H]6O[C@H](CO)[C@@H](O)[C@H](O)[C@H]6O[C@@H]6O[C@@H](C)[C@H](O)[C@@H](O)[C@H]6O)CCC5(C)C4CCC3(C)C1C2C (stereo partly specified) |  |  | inactive | inactive
18 | C/C(=C/CO)CC[C@H]1[C@]2(C)C[C@H](O)CC(C)(C)[C@H]2CC[C@]1(C)O |  |  | inactive | inactive
19 | Nc1ncnc2c1c(-c1ccc(Oc3ccccc3)cc1)cn2C1CCCC1 |  |  | 0.366 µM (active) | 1.03 µM (active)
20 | Nc1ccc(-c2cnc(N)c(-c3ccc(Cl)cc3)c2)cn1 |  |  | 5.8 µM (active) | 8.2 µM (active)
21 | C=C1C(=O)O[C@@H]2[C@H]3C(C)=CC(=O)C3=C(C)CC[C@@H]12 |  |  | 2.06 µM (active) | 0.651 µM (active)
22 | C/C(=C\CC[C@@H](C)[C@H]1CC(O)[C@@]2(C)C3CC[C@H]4C(C)(C)[C@@H](OC5OCC(O)C(O)C5OC5OC(CO)C(O)C(O)C5O)CC[C@@]45C[C@@]35CC(O)[C@]12C)C(=O)O (stereo partly specified) |  |  | inactive | inactive
23 | C=C(C(=O)O)C1CC(O)C2(C)CCCC(C)(O)C2C1 (stereo unspecified) |  |  | inactive | inactive
24 | C=C(C)C(=O)O[C@H]1[C@H]2C(=C)C(=O)O[C@@H]2C[C@@H](C)[C@@H]2O[C@@H]2C(=O)[C@](C)(O)[C@@H]1OC(C)=O |  |  | 2 µM (active) | 1.59 µM (active)

Row | SMILES | viability (% of control) [1] | viability, % of control [2] | Potency [1] | Potency [2]
25 | N#C/C(=C1\Nc2ccccc2S1)c1ccnc(NCCc2cccnc2)n1 |  |  | 2.31 µM (active) | 2.31 µM (active)
26 | CCOC(=O)CCC(=O)O[C@H]1[C@H](O[C@@H]2[C@@H](C)[C@H](O[C@H]3C[C@@](C)(OC)[C@@H](O)[C@H](C)O3)[C@@H](C)C(=O)O[C@H](CC)[C@@](C)(O)[C@H](O)[C@@H](C)C(=O)[C@H](C)CC2(C)O)O[C@H](C)C[C@@H]1N(C)C (stereo partly specified) |  |  | inactive | inactive
27 | Cc1cc(-c2ccc(/C=C3\SC(=Nc4ccc(Cl)c(C(=O)O)c4)NC3=O)o2)c([N+](=O)[O-])cc1C |  |  | inactive | inactive
28 | O=C1c2ccccc2-c2nc3nnnn3nc21 (tested in a mixture with another compound) |  |  | 0.092 µM (active) | 0.103 µM (active)
29 | COC(=O)CCc1cc2ccoc2c(OC)c1O[C@@H]1O[C@H](CO)[C@@H](O)[C@H](O)[C@H]1O |  |  | inactive | inactive
30 | CC(=O)O[C@H]1[C@H](Oc2ccccc2COC(=O)C2(O)C=CCCC2=O)O[C@H](CO)[C@@H](O)[C@@H]1O (stereo partly specified) |  |  | inactive | inactive
31 | CC1(C)CCCC2(C)C=C(C(=O)O)C(O)CC12 (stereo unspecified) |  |  | inactive | inactive
32 | O=C(/C=C/c1ccccc1)OC[C@H]1O[C@@H](OC(=O)c2cc(O)c(O)c(O)c2)[C@H](O)[C@@H](O)[C@@H]1O |  |  | inactive | inactive
33 | C=C1CC[C@@H]2[C@](C)(CO)[C@H](O)CC[C@@]2(C)[C@@H]1C/C=C1/C(=O)OC[C@H]1O |  |  | 2.63 µM (active) | 2.95 µM (active)
34 | C[C@H](N)C(=O)N[C@@H](Cc1ccc(O)cc1)C(=O)N1CCC[C@H]1C(=O)NCC(=O)N[C@@H](CCCCN)C(=O)N[C@@H](Cc1ccccc1)C(N)=O | 94.9% [at 9.25 µM] | 89.8% [at 9.25 µM] |  | 
35 | Cn1ccnc1CCOC(c1cc2nccc(C(=O)O)c2[nH]1)c1ccccc1Cl (stereo unspecified) |  |  | inactive | inactive
36 | O=C(C(c1ccccc1)c1ccccc1)N1CCN(CC(O)COc2cccc3ncccc23)CC1 (stereo unspecified) |  |  | 20.9 µM (active) | 10.3 µM (active) and 11.8 µM (active)
37 | C[C@]1(O)CC[C@@H]2C(C(=O)O)=CO[C@@H](O[C@@H]3O[C@H](COC(=O)/C=C/c4ccc(O)c(O)c4)[C@@H](O)[C@H](O)[C@H]3O)[C@@H]21 |  |  | inactive | inactive
38 | NC1CCCN(c2c(/C=C3\SC(=O)NC3=O)cccc2-c2ccccc2)C1 (stereo unspecified) |  |  | 2.06 µM (active) and 3.72 µM (active) | 8.2 µM (active) and 13.2 µM (active)
39 | COc1cc2c(cc1OC)-c1[nH]nc(Nc3cccc(F)c3)c1C2 |  |  | 0.082 µM (active) | 0.0731 µM (active)
40 | COC(=O)[C@@]1(O)C=CC[C@@H]2[C@@]3(C)C[C@@H](c4ccoc4)OC(=O)[C@H]3CC[C@]21C |  |  | inactive | inactive
41 | C[C@@H]1O[C@@H](O[C@H]2[C@H](O)[C@@H](C(=O)O)O[C@@H](O[C@H]3CC[C@@]4(C)C(CC[C@]5(C)C4CC=C4C6CC(C)(C)CC[C@]6(C(=O)O)CC[C@]45C)C3(C)C)[C@@H]2O[C@@H]2O[C@H](CO)[C@@H](O)[C@H](O)[C@H]2O)[C@H](O)[C@H](O)[C@H]1O (stereo partly specified) | 72.6% [at 9.25 µM] | 81.7% [at 9.25 µM] |  | 
42 | CC1=C(C(=O)O)/C(=C\CO[C@@H]2O[C@H](CO)[C@@H](O)[C@H](O)[C@H]2O)C(OC(=O)/C=C/c2ccc(O)cc2)C1 (stereo partly specified) |  |  | inactive | inactive
43 | O=C1C=CC2OC(c3ccccc3)C(O)C2O1 (stereo unspecified) |  |  | 6.51 µM (active) | 4.11 µM (active)
44 | C=C[C@H]1[C@H](O[C@@H]2O[C@H](CO)[C@@H](O)[C@H](O)[C@H]2O)OC=C2C(=O)N3Cc4c([nH]c5ccccc5c4=O)[C@@H]3C[C@H]21 |  |  | inactive | inactive
45 | O=C(C[C@@H]1C(C(=O)O)=CO[C@@H](O[C@@H]2O[C@H](CO)[C@@H](O)[C@H](O)[C@H]2O)/C1=C\CO)OCCc1ccc(O)c(O)c1 |  |  | inactive | inactive
46 | CCC(C)(O)C(O)C(=O)OCc1ccc(O[C@@H]2O[C@H](CO)[C@@H](O)[C@H](O)[C@H]2O)cc1 (stereo partly specified) |  |  | inactive | inactive
47 | CC(=O)OC1C(O)CC(O[C@@H]2O[C@H](CO)[C@@H](O)[C@H](O)[C@H]2O)C2CCC3C(=O)OC(c4ccoc4)CC3(C)C21 (stereo partly specified) |  |  | inactive | inactive
48 | C[C@@H]1C[C@H]2[C@@H]3CCC4=CC(=O)C=C[C@]4(C)[C@@]3(F)[C@@H](O)C[C@]2(C)[C@@]1(O)C(=O)COP(=O)(O)O |  |  | inactive | inactive
